These results are taken from paper PMC4336329 (PLoS ONE, 2015).

About 14,000 (4.5%) of roughly 310,000 compounds showed an effect of 50% or more. The effect is printed as a negative number. The list comes from a sample in which strong results are over-represented; it also holds similar structures and randomly drawn compounds.
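Also: peak tail current of the secondary pulse compared with the same well before compound.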

Sequence of human ether-à-go-go-related gene (hERG) potassium channel (Q12809 whole entry, looked up): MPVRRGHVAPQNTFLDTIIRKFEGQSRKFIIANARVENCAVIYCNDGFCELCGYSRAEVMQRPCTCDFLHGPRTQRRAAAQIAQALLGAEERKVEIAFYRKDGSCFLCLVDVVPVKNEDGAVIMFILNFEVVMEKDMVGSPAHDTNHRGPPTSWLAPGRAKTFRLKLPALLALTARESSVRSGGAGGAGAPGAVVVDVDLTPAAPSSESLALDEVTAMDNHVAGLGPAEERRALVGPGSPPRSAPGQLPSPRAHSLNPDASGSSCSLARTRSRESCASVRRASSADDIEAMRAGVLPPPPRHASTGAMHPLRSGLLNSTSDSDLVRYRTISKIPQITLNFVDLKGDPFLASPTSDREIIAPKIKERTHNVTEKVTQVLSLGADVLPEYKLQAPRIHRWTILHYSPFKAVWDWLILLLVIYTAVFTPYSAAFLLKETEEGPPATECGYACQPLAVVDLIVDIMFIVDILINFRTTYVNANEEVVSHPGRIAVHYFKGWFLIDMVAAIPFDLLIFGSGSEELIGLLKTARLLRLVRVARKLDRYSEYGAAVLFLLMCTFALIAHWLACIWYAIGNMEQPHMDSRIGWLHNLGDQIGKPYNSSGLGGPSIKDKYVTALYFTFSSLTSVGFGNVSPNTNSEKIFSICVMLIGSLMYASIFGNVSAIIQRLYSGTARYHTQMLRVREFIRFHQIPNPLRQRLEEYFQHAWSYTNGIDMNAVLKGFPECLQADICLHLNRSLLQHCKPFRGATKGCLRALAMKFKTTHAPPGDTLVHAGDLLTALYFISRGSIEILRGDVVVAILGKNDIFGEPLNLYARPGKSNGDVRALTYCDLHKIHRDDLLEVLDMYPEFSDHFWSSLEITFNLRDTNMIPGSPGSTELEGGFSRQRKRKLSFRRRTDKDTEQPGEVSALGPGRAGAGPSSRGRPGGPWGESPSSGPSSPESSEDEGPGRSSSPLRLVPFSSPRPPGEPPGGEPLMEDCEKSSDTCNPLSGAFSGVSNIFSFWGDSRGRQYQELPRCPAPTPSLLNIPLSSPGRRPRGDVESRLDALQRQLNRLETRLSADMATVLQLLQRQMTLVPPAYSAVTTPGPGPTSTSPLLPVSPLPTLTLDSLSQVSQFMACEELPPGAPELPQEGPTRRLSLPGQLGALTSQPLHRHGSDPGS

This test has as its target human ether-à-go-go-related gene (hERG) potassium channel (human, UniProt Q12809). The test is described as follows: primary screen, population patch clamp on CHO cells stably expressing hERG; higher = less effect of the substance.
With `Cc1ccccc1S(=O)(=O)Oc1ccccc1C(=O)Oc1ccccc1`, the “hERG current change (%, negative = inhibition) at 10uM” value was -1.26%.

Take `Cc1ccc(N2CCN(CC(O)COC3CCCCC3)CC2)cc1` (stereo not drawn): the “hERG current change (%, negative = inhibition) at 10uM” value is listed as -56.1%.

For `COc1ccc(C2=NO[C@@H]3C(=O)N(Cc4ccccc4)C(=O)[C@H]23)cc1OC`, the “hERG current change (%, negative = inhibition) at 10uM” value is given as -1.95%.

Take `Cl.OC(COCc1ccccc1)CN1CCN(c2ccccc2F)CC1` (stereo not drawn): the “hERG current change (%, negative = inhibition) at 10uM” value is -45.9%.

On to `O=C(Nc1ccc(N2CCN(C(=O)c3cccs3)CC2)cc1)c1ccc(F)cc1`, for which the “hERG current change (%, negative = inhibition) at 10uM” value was -15.3%.

With `CN(Cc1cn[nH]c1-c1cc2ccccc2o1)CC1CCOCC1`, the “hERG current change (%, negative = inhibition) at 10uM” value is reported as -66.4%.

Consider `CCC(C(=O)Nc1ccc(C(=O)O)cc1NC(=O)C(CC)c1ccccc1)c1ccccc1` (stereo not drawn), for which the “hERG current change (%, negative = inhibition) at 10uM” value is on record as 9.71%.

Consider `Cc1cc(C)cc(C(=O)Nc2ccc(N3CCN(S(C)(=O)=O)CC3)cc2)c1`, for which the “hERG current change (%, negative = inhibition) at 10uM” value was 15.7%.

As to `Cc1cccc(Nc2nnc(SCC(=O)NCc3cccs3)s2)c1`, the “hERG current change (%, negative = inhibition) at 10uM” value is 21.9%.

In the case of `Cc1cc(C)cc(NC(=O)N2CCCC2C(=O)Nc2ccc(-n3cnnn3)c(C)c2)c1` (stereo not drawn), the “hERG current change (%, negative = inhibition) at 10uM” value is -12.3%.

Take `Nn1c(COc2ccc(Cl)cc2)nc2ccccc2c1=O`: the “hERG current change (%, negative = inhibition) at 10uM” value is -34.8%.

As to `Cc1ccc(Nc2cccc(C(F)(F)F)c2)nn1`, the “hERG current change (%, negative = inhibition) at 10uM” value is given as -0.351%.

For the compound `COc1ccccc1NC(=O)c1cc(-c2ccc(C)o2)nc2ccccc12`, the “hERG current change (%, negative = inhibition) at 10uM” value is recorded as -60.7%.

Consider `O=C(CCl)NN=C(c1ccccc1)c1ccccc1`, for which the “hERG current change (%, negative = inhibition) at 10uM” value is given as 0.333%.

`COc1ccc(CCC(=O)NCCOc2ccc(C)cc2)cc1`: the “hERG current change (%, negative = inhibition) at 10uM” value was found to be 2.1%.

As for `O=C(CN1CCOCC1)Nc1ncc(Cc2cccc(Cl)c2Cl)s1`, the “hERG current change (%, negative = inhibition) at 10uM” value is -51.4%.

As to `Cc1ccc(NC(=O)CN2CCOCC2)cc1C`, the “hERG current change (%, negative = inhibition) at 10uM” value is 14.3%.

On to `CCc1ccccc1NC(=O)N1C2CCCC1CC(NC(C)=O)C2` (stereo not drawn), for which the “hERG current change (%, negative = inhibition) at 10uM” value is 21.4%.

`O=C(OCC(=O)N1CCCC1=O)c1nc(Cl)ccc1Cl`: the “hERG current change (%, negative = inhibition) at 10uM” value is recorded as 5.78%.

As for `Cc1noc(C(=O)Nc2ccc(F)c(Cl)c2)c1Cl`, the “hERG current change (%, negative = inhibition) at 10uM” value is recorded as 8.86%.

As to `COc1cc(OC)c(C2=NOC(C(=O)NCc3cccnc3)C2)cc1Cl` (stereo not drawn), the “hERG current change (%, negative = inhibition) at 10uM” value is recorded as 13%.

Regarding `Cc1cccc(NC(=O)c2ccc(CN3CCN(Cc4ccccc4)CC3)cc2)c1`, the “hERG current change (%, negative = inhibition) at 10uM” value was -80.3%.

Regarding `COc1ccc(-c2c3c(=O)n(C)c(=O)n(C)c3cn2Cc2cccnc2)cc1`, the “hERG current change (%, negative = inhibition) at 10uM” value is given as 4.55%.

Take `CC(=O)NCCC(=O)Nc1cc(S(=O)(=O)N2CCCCC2)ccc1Oc1cccc(C)c1`: the “hERG current change (%, negative = inhibition) at 10uM” value is -68%.

`Cn1c(SCC(=O)Nc2ccccc2)nnc1C(F)(F)F`: the “hERG current change (%, negative = inhibition) at 10uM” value came to 32.6%.

Regarding `CC(=O)c1cccc(OCC(O)CN2CCN(S(=O)(=O)c3c(F)cccc3F)CC2)c1.O=C(O)C(=O)O` (stereo not drawn), the “hERG current change (%, negative = inhibition) at 10uM” value is recorded as -31%.

On to `Cc1ccc(CN2C3CCCC2CC(NC(=O)c2ccc(F)cc2)C3)cc1` (stereo not drawn), for which the “hERG current change (%, negative = inhibition) at 10uM” value was -74.1%.

Consider `CC1CCCC(C)N1C(=O)COC(=O)c1nn(C)c(=O)c2ccccc12` (stereo not drawn), for which the “hERG current change (%, negative = inhibition) at 10uM” value is listed as 1.93%.

Consider `CCc1ccc(-c2nc(SCC(=O)NC3CCS(=O)(=O)C3)n[nH]2)cc1` (stereo not drawn), for which the “hERG current change (%, negative = inhibition) at 10uM” value is 4.84%.

On to `CNCCc1c[nH]c2ccc(O)cc12.O=C(O)C(=O)O`, for which the “hERG current change (%, negative = inhibition) at 10uM” value is recorded as 17.7%.

For `CN(C(=O)CSc1nnc(-c2ccco2)n1Cc1ccccc1)C1CCS(=O)(=O)C1` (stereo not drawn), the “hERG current change (%, negative = inhibition) at 10uM” value is -6.24%.

Regarding `CNC(=S)Nc1cc(OC)c(NC(=O)c2ccco2)cc1OC`, the “hERG current change (%, negative = inhibition) at 10uM” value is given as 14.9%.

For `COc1ccc(NC(=O)CSc2nc3c([nH]c4ccccc43)c(=O)n2C)cc1`, the “hERG current change (%, negative = inhibition) at 10uM” value is 0.41%.

On to `NS(=O)(=O)c1c(Sc2ccccc2C(=O)O)ccc2ccccc12`, for which the “hERG current change (%, negative = inhibition) at 10uM” value is 28.4%.

As for `CN(C)/C=C/C(=O)c1ccc2noc(-c3ccccc3)c2c1`, the “hERG current change (%, negative = inhibition) at 10uM” value was -62.6%.

With `Cc1ccc(CN2CCN(Cc3ccc(O)cc3)CC2CCO)o1` (stereo not drawn), the “hERG current change (%, negative = inhibition) at 10uM” value is on record as -7.85%.

Consider `Cl.Clc1ccccc1CNC1CN2CCC1CC2` (stereo not drawn), for which the “hERG current change (%, negative = inhibition) at 10uM” value is recorded as -3.27%.

Take `COc1cccc(OC)c1OCCN1CCCC1`: the “hERG current change (%, negative = inhibition) at 10uM” value turned out to be 15.8%.

Turning to `O=C1c2ccccc2C(=O)N1Cc1ccccc1F`, the “hERG current change (%, negative = inhibition) at 10uM” value is 13%.

Consider `O=[N+]([O-])c1ccc(Oc2cccc3cccnc23)c(Cl)c1`, for which the “hERG current change (%, negative = inhibition) at 10uM” value is -15.4%.

Consider `CCOC(=O)c1cc2c(=O)n3cccc(C)c3nc2n(CCCOC)c1=NC(=O)c1cccnc1`, for which the “hERG current change (%, negative = inhibition) at 10uM” value was -78.6%.

On to `Cc1ccc(CN2CCN(Cc3ccc(-n4cccn4)cc3C)CC2CCO)cc1` (stereo not drawn), for which the “hERG current change (%, negative = inhibition) at 10uM” value was -78.6%.

As for `COc1ccc(NS(=O)(=O)c2cccc(C(=O)NNC(=O)CNC(=O)c3ccc(C)cc3)c2)cc1`, the “hERG current change (%, negative = inhibition) at 10uM” value is reported as -2.64%.

As to `Cn1nc(C(=O)N2CCN(c3cccc(Cl)c3)CC2)c2c1-c1ccccc1S(=O)(=O)C2`, the “hERG current change (%, negative = inhibition) at 10uM” value is listed as -53.4%.

`CC1CCCN(c2ccc(F)cc2N)C1.Cl` (stereo not drawn): the “hERG current change (%, negative = inhibition) at 10uM” value is 11.2%.
